# Measurements reported in the supplement of paper PMC8183993.
# Values joined by “and” are separate entries in the source; they are usually repeats but may differ in a detail not shown here. Equal entries are not always repeated. Structures can show the parent of a compound that is named as a salt. ± gives the standard deviation of the averaged measurements. In all, about 3,200 compounds were measured (“nuclei count (viability) relative to DMSO”: median about 99, lowest 2% from about 16 on). The entries come from a sample that favours the lowest values as a whole.
# Tested on: U2OS
# Test: nuclei count (viability) relative to DMSO (% of DMSO); higher = more viable cells
# Details: 10 µM; 24 h
# Method: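 Primary image-based screen in U2OS cells: compounds at 10 uM for 24 h, then a 1 h o-propargyl-puromycin (OPP) pulse, click labelling, and high-throughput microscopy. Mean cytoplasmic OPP intensity and nuclei count were normalised to DMSO wells within each plate (DMSO = 100) and averaged over triplicate plates.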
row,Compound,nuclei count
1,CC(C)c1ccc(NC(=O)Cn2cnc3c2c(=O)n(C)c(=O)n3C)cc1,103
2,COc1cc2c(NC3CCN(C(C)C)CC3)nc(N3CCC(F)(F)CC3)nc2cc1OCCCN1CCCC1,50.6
3,C[C@@H]1CN(CCCn2c3ccccc3c3ccccc32)C[C@H](C)N1 [Rimcazole dihydrochloride],80
4,CCN(CC)CCCC(C)Nc1ccnc2cc(Cl)ccc12 (stereo not given) [Chloroquine],96.6
5,CCN(CCO)CCCC(C)Nc1ccnc2cc(Cl)ccc12 (stereo not given) [Hydroxychloroquine],85.7
6,CCN(CC)CCCC(C)Nc1ccnc2cc(Cl)ccc12 (stereo not given) [Chloroquine diphosphate],103
7,CCN(CCO)CCCC(C)Nc1ccnc2cc(Cl)ccc12 (stereo not given) [Hydroxychloroquine sulfate],96.1
8,CCN(CC)CCCC(C)Nc1c2ccc(Cl)cc2nc2ccc(OC)cc12 (stereo not given) [Quinacrine dihydrochloride dihydrate],12.9
9,CC1=CC(=O)C(C(C)C)=CC1=O [Thymoquinone],103
10,COc1ccc(CCN(C)CCCOc2ccc(S(=O)(=O)c3c(C(C)C)n(C)c4ccccc34)cc2)cc1OC,47.5
11,C1CCC(C(CC2CCCCN2)C2CCCCC2)CC1 (stereo not given) [Perhexiline maleate],5.66
12,COc1cc(-c2cn(C)c(=O)c3cnccc23)c(OC)cc1CN(C)C,110
13,Cc1ccc(-n2nc(C(C)(C)C)cc2NC(=O)Nc2ccc(OCCN3CCOCC3)c3ccccc23)cc1 [BIRB 796 (Doramapimod)],94.7
14,COc1ccc(NC(=O)c2ccc(-c3ccc(-c4noc(C)n4)cc3C)cc2)cc1OCCN(C)C,100
15,C[n+]1cc2c3c(ccc2c2ccc4cc5c(cc4c21)OCO5)OCO3 [Sanguinarine chloride],12
16,COc1ccc2cc3[n+](cc2c1OC)CCc1cc2c(cc1-3)OCO2 [Berberine HCl],98.6
17,Cc1[nH]c2ccccc2c1C(Nc1ccccn1)c1ccc(Cl)cc1 (stereo not given),93.9
18,CC[N+](C)(CC)CC(=O)Nc1c(C)cccc1C [N-Methyllidocaine iodide],98.4
19,CC1=C(C(=O)OCCN(Cc2ccccc2)c2ccccc2)C(c2cccc([N+](=O)[O-])c2)C(P2(=O)OCC(C)(C)CO2)=C(C)N1 (stereo not given) [Efonidipine hydrochloride monoethanolate],99.9
20,COc1cc(NC(C)CCCN)c2ncccc2c1 (stereo not given) [Primaquine diphosphate],15.7
21,CCC(C)N(C)C(=O)c1cc2ccccc2c(-c2ccccc2Cl)n1 (stereo not given),106
22,COC(=O)c1c(-c2cc(OC)c(OC)c(OC)c2)c2ccnc(OCc3ncccn3)c2c(=O)n1Cc1ccnc(C)c1 [T 0156 hydrochloride],107
23,COc1cc2c(Nc3ccc(NC(=O)c4ccccc4)cc3)ncnc2cc1OCCCN1CCOCC1,49.8 and 53.3
24,COc1cc2nccc(Oc3ccc(NC(=O)C4(C(=O)Nc5ccc(F)cc5)CC4)cc3)c2cc1OC [XL-184 free base (Cabozantinib)],51.5
25,COc1cc2c(Oc3ccc(NC(=O)C4(C(=O)Nc5ccc(F)cc5)CC4)cc3F)ccnc2cc1OCCCN1CCOCC1,12

row,Compound,nuclei count
1,COc1cc2nccc(Oc3ccc(NC(=O)C4(C(=O)Nc5ccc(F)cc5)CC4)cc3)c2cc1OC [Cabozantinib malate],59
2,O=C1c2c(O)cc(O)cc2OC(c2ccc(O)c(O)c2)C1O (stereo not given) [Taxifolin (Dihydroquercetin)],90.7
3,O=C(O)c1ccc(O)c2ncccc12,99.5
4,COc1ccc([C@@H]2CNC(=O)C2)cc1OC1CCCC1 [(R)-(-)-Rolipram],96.2
5,CC[N+](CC)(CC)CC(=O)Nc1c(C)cccc1C [QX 314 bromide],97.5
6,CC[N+](CC)(CC)CC(=O)Nc1c(C)cccc1C [QX 314 chloride],104
7,CC[N+](CC)(CC)CC(=O)Nc1c(C)cccc1C [QX-314 bromide],104
8,CCCCCCCCCCCCCCCC[N+](C)(C)CCN(Cc1ccc(OC)cc1)c1ncccn1 [Thonzonium bromide],12.1
9,COc1ccc(CN(CCN(C)C)c2ccccn2)cc1 [Mepyramine maleate],104
10,COc1ccc(CN(CCN(C)C)c2ccccn2)cc1 [Pyrilamine maleate],102
11,CN(C)CCN(Cc1ccc(Cl)cc1)c1ccccn1 [Chloropyramine hydrochloride],105
12,CC(=O)O[C@@H]1C[C@H]2C(C)(C)C(=O)C=C[C@]2(C)[C@H]2CC[C@@]3(C)[C@H](c4ccoc4)OC(=O)[C@H]4O[C@]43[C@@]21C [Gedunin],85.6
13,COC1CCC(C(=O)c2ccc3nc4c(cc3c2)CCCO4)CC1 (stereo not given),96.5
14,CCn1cc(-c2cccc(C(F)(F)F)c2)c2sc(C(=N)NC3CCS(=O)(=O)CC3)cc2c1=O,91.5
15,Cc1ccc(C(=O)N(CCCN)[C@@H](c2oc3cc(Cl)ccc3c(=O)c2Cc2ccccc2)C(C)C)cc1,20.5
16,Cc1ccc(C(=O)N(CCCN)[C@@H](c2nc3cc(Cl)ccc3c(=O)n2Cc2ccccc2)C(C)C)cc1,9.23
17,Fc1ccc(-c2nc3n(c2-c2ccncc2)CCS3)cc1,103
18,C[C@H]1C[C@H]2[C@@H]3CCC4=CC(=O)C=C[C@]4(C)[C@H]3C(=O)C[C@]2(C)[C@@]1(O)C(=O)CO [Betapar (Meprednisone)],107
19,"C[C@H](CC[C@@H]1OC1(C)C)[C@H]1CC[C@H]2[C@@H]3CC=C4C[C@@H](O)CC[C@]4(C)[C@H]3CC[C@]12C [24(S),25-Epoxycholesterol]",107
20,Cc1c(NC(=O)OC[C@@H]2COCCN2)cn2ncnc(Nc3ccc4c(cnn4Cc4cccc(F)c4)c3)c12,100
21,CC1(C)C(=O)NC2=C1C(=O)C(=O)c1ccccc12,40.5 and 19.2
22,COc1ccc(NS(=O)(=O)c2sc3ccc(Cl)cc3c2C)cc1N1CCNCC1,98.3
23,O=C(Nc1ccccc1)C12CC1C(=NO)c1ccccc1O2 (stereo not given),99.8
24,O=C(NCCN1CCOCC1)c1ccc(Cl)cc1 [Moclobemide],90.8
25,O=C1C(Cl)=C(NCCN2CCOCC2)C(=O)c2ncccc21,5.89

row,Compound,nuclei count
1,Cc1cc(-c2ccccc2)nnc1NCCN1CCOCC1 [Minaprine dihydrochloride],102
2,CCN(CC)c1ccc(/C=N/NC(=O)c2ccc(O)cc2)cc1,89.4
3,C[N+](C)(C)CC[N+]1(C)Cc2c(Cl)c(Cl)c(Cl)c(Cl)c2C1 [Chlorisondamine diiodide],90.8
4,O=C(O)[C@H]1O[C@@H](Oc2cc3oc(-c4ccccc4)cc(=O)c3c(O)c2O)[C@H](O)[C@@H](O)[C@@H]1O [Baicalin],101
5,c1cc2c3c(c1)c1c(n3CCNC2)CCCC1 [WAY 629 hydrochloride],94.2
6,Cc1cc(O)c2c(c1)C(=O)c1cccc(O)c1C2=O [Chrysophanic acid (Chrysophanol)],92.5 ± 11
7,CCN(CC)Cc1ccc2cc(COC(=O)Nc3ccc(C(=O)NO)cc3)ccc2c1 [ITF2357 (Givinostat)],14.7
8,CC(C)[C@H](C(=O)Nc1ccc(C(=O)NO)cc1)c1ccccc1,29.3
9,COc1ccc(Cn2ccc3ccc(C(=O)NO)cc32)cc1,101
10,Nc1ncnc2c1ncn2[C@@H]1O[C@H](COP(=O)(O)OP(=O)(O)OP(=O)(O)O)[C@@H](O)[C@H]1O [ATP (Adenosine-Triphosphate)],106
11,CCN(CC)CCNC(=O)c1c(C)[nH]c(/C=C2\C(=O)Nc3ccc(Cl)cc32)c1C,79.9
12,CCCS(=O)(=O)c1nc(NC2CC2)cc(-c2ccc3c(ccn3C3CC(C)(C)NC(C)(C)C3)c2)n1,8.4
13,O=C(NC[C@H](O)CN1CCc2ccccc2C1)c1ccnc(NC2CCC2)c1,102
14,Cc1ccc(/C=C2\CNC/C(=C\c3ccc(C)cc3)C2=O)cc1,7.58
15,CC1(C)[C@@H](O[C@H]2O[C@H](C(=O)O)[C@@H](O)[C@H](O)[C@H]2O[C@@H]2O[C@H](C(=O)O)[C@@H](O)[C@H](O)[C@H]2O)CC[C@]2(C)[C@H]3C(=O)C=C4[C@@H]5C[C@@](C)(C(=O)O)CC[C@]5(C)CC[C@@]4(C)[C@]3(C)CC[C@@H]12 [Ammonium Glycyrrhizinate (AMGZ)],101
16,CC1(C)[C@@H](O[C@H]2O[C@H](C(=O)O)[C@@H](O)[C@H](O)[C@H]2O[C@@H]2O[C@H](C(=O)O)[C@@H](O)[C@H](O)[C@H]2O)CC[C@]2(C)[C@H]3C(=O)C=C4[C@@H]5C[C@@](C)(C(=O)O)CC[C@]5(C)CC[C@@]4(C)[C@]3(C)CC[C@@H]12 [Glycyrrhizic acid],101
17,CC(C)Cc1ccc(C(C)C(=O)NO)cc1 (stereo not given) [Ibuproxam],95.9
18,CN(C)c1ccc(C(=C2C=CC(=[N+](C)C)C=C2)c2ccc(N(C)C)cc2)cc1 [Crystal violet],13
19,CCOC(=O)Nc1cc(-c2ccc(C)c(NS(C)(=O)=O)c2)nn2c(C)nnc12 [Bromosporine],74.5
20,"CCCn1c(=O)c2[nH]c(-c3ccccc3)nc2n(CCC)c1=O [1,3-Dipropyl-8-phenylxanthine]",98.9
21,CC(C)C(=O)SCCCCCCC(=O)Nc1nc(-c2ccccc2)cs1,45.8
22,CCOC(=O)c1cnc2c(cnn2CC)c1NN=C(C)C [Etazolate hydrochloride],106
23,CN1CCCN(C(=O)c2cccc(-c3ccc(/C=C4/C(=O)Nc5ccc(Cl)cc54)o3)c2)CC1,6.22
24,CN1CCN(C(=O)c2nc3ccc(Cl)cc3[nH]2)CC1,88.3
25,Cc1[nH]c(/C=C2\C(=O)Nc3ccc(S(=O)(=O)N(C)c4cccc(Cl)c4)cc32)c(C)c1C(=O)N1CCN(C)CC1,52.4
